Mdm2-MdmX inh – human Mdm2/MdmX binding inhibition; O15151+Q00987; SaOS-2 split-luciferase Mdm2/MdmX complementation, luminescence; inhibition, % at 8 µM; 330,000 tested, 3% active;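 active means inhibition of at least 50% at 8 µM in the primary screen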
Target sequence (O15151 whole entry, looked up): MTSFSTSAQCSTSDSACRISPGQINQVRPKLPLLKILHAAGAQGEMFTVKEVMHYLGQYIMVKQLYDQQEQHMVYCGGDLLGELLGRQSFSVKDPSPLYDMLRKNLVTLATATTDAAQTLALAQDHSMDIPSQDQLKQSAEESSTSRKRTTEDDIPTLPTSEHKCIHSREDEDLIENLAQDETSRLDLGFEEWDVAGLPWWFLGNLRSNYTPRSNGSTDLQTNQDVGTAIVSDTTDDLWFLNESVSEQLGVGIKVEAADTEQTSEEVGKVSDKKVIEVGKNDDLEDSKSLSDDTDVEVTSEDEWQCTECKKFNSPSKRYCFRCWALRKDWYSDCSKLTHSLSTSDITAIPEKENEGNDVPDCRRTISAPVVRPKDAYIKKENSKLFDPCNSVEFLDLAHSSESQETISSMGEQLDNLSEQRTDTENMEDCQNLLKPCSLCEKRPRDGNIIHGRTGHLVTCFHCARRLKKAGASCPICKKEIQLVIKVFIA
Target sequence (Q00987 whole entry, looked up): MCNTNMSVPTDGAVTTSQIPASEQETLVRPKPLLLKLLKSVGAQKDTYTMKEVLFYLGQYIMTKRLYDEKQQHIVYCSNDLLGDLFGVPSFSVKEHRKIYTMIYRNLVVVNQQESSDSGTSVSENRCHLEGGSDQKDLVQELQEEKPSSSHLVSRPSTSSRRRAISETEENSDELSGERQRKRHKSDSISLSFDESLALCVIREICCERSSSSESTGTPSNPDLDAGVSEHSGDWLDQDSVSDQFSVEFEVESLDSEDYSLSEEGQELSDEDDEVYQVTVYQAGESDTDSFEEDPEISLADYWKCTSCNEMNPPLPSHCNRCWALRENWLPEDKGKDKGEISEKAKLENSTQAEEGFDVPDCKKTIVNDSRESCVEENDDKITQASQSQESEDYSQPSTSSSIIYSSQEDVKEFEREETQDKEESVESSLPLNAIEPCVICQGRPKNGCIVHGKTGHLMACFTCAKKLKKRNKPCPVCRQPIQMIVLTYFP
NTR1 agonist – NTR1 (human) agonism. NTR1-U2OS beta-arrestin-GFP spot imaging, agonist mode. 330,000 tested, 0.17% active. activation, % at 20 µM;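 active means activation at or above 40% of the spot to cytoplasm intensity ratio, with at least 20 cells analyzed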;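 further: 0% = DMSO without peptide and 100% = 100 nM NTR1 peptide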
Bfl-1 A1 inh – inhibitors of the anti-apoptotic protein A1, read as caspase activation | MEF A1-2A-BIM cells, Caspase-Glo 3/7 luminescence, 3 h; percent of clofoctol response, vehicle zero | caspase activation, % (concentration not given with the values) | 330,000 tested, 0.066% active | AID 2462;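 active means over half of replicate activation scores above 10%, or exactly half above 10 with the replicate mean above 10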
Jurkat NFkB inh – lowers PMA/ionomycin-induced NF-kB signal in Jurkat cells; PMA/ionomycin-induced NF-kB luciferase reporter, luminescence; 330,000 tested, 0.53% active; inhibition, % at 4 µM; in the data active means inhibition above about 50%
Beta apoptosis – blocks beta cell apoptosis. INS-1E cytokine-induced death, ATP luminescence, 48 h; percent of positive-control rescue, neutral wells zero. protection from apoptosis, % (test concentration not listed). 300,000 tested, 0.8% active;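 active means Every replicate reaches about 75%, or at least half do and their mean reaches it too, limit read from the data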;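 further: 0% = cytokine-treated negative control wells and 100% = positive control rescue; higher means more ATP so stronger rescue from cytokine killing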
697 NFkB inh – inhibitors of the PMA/ionomycin-induced NF-kB reporter in 697 B cells; 697 B-cell NF-kB luciferase reporter, 16 h; inhibition, % at 4 µM; 330,000 tested, 0.33% active; in the data active means inhibition above about 35%
Jurkat NFkB conf – inhibitors of the PMA/ionomycin-induced NF-kB reporter in Jurkat cells, retest | shares compounds with Jurkat NFkB inh | Jurkat NF-kB luciferase, 16 h | inhibition, % at 4 µM | 2,700 tested, 27% active | AID 435020;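 active means inhibition reaching about 45% at 4 µM in either replicate, limit read from the data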;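 further: plate controls were PMA/ionomycin stimulated DMSO wells for no effect and unstimulated DMSO wells for full effect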
697 NFkB conf – inhibitors of the PMA/ionomycin-induced NF-kB reporter in 697 B cells, retest | shares compounds with 697 NFkB inh | 697 B-cell NF-kB luciferase, 16 h | inhibition, % at 4 µM | 2,000 tested, 35% active | AID 449746; in the data active means inhibition mostly above about 28%, no sharp cut-off; inactive means mostly below about 22%
Mdm2-MdmX conf – human Mdm2/MdmX binding inhibition, confirmed; inhibition, % at 8 µM; luminescent assay; shares compounds with Mdm2-MdmX inh; 10,000 tested, 55% active; in the data active means inhibition above about 40%
FLuc counter – counter-screen for Mdm2/MdmX inhibitors: full-length luciferase; SaOS-2 full-length luciferase counterscreen, luminescence; AID 504607; shares compounds with Mdm2-MdmX inh; inhibition, % at 8 µM; 6,200 tested, 77% active;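 active means mean inhibition at 8 µM reaching about 37%, which flags the compound as non-specific, limit read from the data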;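 further: p53-null SaOS-2 cells with luciferase driven by a doxycycline-inducible promoter; compound on cells about two nights before reading with doxycycline added after day one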
The depositor's hits bear a star; i = inactive; . = no result given; + = active, no number. In the library only some 3.8% were active in any assay of this set; here they are far more common.

SMILES | Mdm2-MdmX inh | NTR1 agonist | Bfl-1 A1 inh | Jurkat NFkB inh | Beta apoptosis | 697 NFkB inh | Jurkat NFkB conf | Mdm2-MdmX conf | FLuc counter | others
O=C(Nc1ccc2ccccc2c1)c1ccc(Cl)cc1 | -126 | 0 | -5 | -215 | . | -476 | -126 | . | . | 697 NFkB conf=-486
COc1cccc(-c2nc(-c3ccc(C(=O)O)cc3)no2)c1 | -86 | -1 | -11 | -21 | -2 | -351 | . | . | . | 697 NFkB conf=-413
Cc1cc(C2=NNC(=NC3CC3)SC2)c(C)n1-c1ccccc1F | 99* | 1 | -6 | 79* | 37 | 39* | 74* | 99* | 12 | 697 NFkB conf=48*
Cc1ccn2c(c1)nc(=S)n2C(=O)c1ccccc1 | 44 | 3 | -1 | -119 | 10 | i | . | . | . | 697 NFkB conf=-405
CC(=O)c1cc2c(C)c(C(=O)c3ccccc3)oc2cc1O | -159 | 2 | 2 | -186 | -5 | -362 | -93 | . | . | 697 NFkB conf=-303
CCCCCCCCn1ccc(=N)cc1 | 55* | 2 | -1 | 80* | 130* | 78* | 73* | 61* | 48* | 697 NFkB conf=64*
CCc1ccc(-c2nc(-c3ccncc3)no2)cc1 | -66 | 3 | -6 | -133 | 2 | -264 | . | . | . | 697 NFkB conf=-210
COCCNC(=O)C(=O)Nc1ccc2c(c1)N(S(=O)(=O)c1cccs1)CCC2 | 56* | 0 | 1 | 60* | 7 | 3 | 24 | 72* | 64*
CCSc1nc2ccccc2n1C(=O)/C=C\c1ccc(OC)c(OC)c1 | 100* | 38 | 0 | 53* | 50 | -136 | 42 | 100* | 52*
COc1ccccc1N(Cc1ccccc1)S(=O)(=O)c1cccc(C(=O)Nc2ccccn2)c1 | 67* | 2 | 0 | -7 | 5 | -324 | . | 60* | 91* | 697 NFkB conf=-190
COc1ccc(C(=O)NC2CCCc3ccccc32)cc1[N+](=O)[O-] (stereo not given) | 67* | 4 | 1 | 54* | . | -27 | 23 | 58* | 53*
O=C(Nc1ccc2oc(-c3ccccc3)nc2c1)C1CCCO1 (stereo not given) | -152 | 2 | -8 | -112 | 8 | -157 | . | . | .
COc1ccccc1NC(=S)N1CCNC(=O)C1CC(=O)Nc1cccc(C)c1 (stereo not given) | 10 | -1 | 0 | 12 | 0 | 38* | . | . | . | 697 NFkB conf=-18
Cc1cccc(-c2cc3nc4c(c(NCc5ccco5)n3n2)CCCC4)c1 | -70 | 8 | 0 | -154 | 33 | -264 | -99 | . | . | 697 NFkB conf=-295
O=C(NC(=S)Nc1cccc(Cl)c1N1CCCCC1)c1ccc2c(c1)OCCO2 | 61* | 4 | 0 | 50* | 16 | -29 | 2 | 63* | 57*
O=C(Nc1ccc(NC(=O)C23CC4CC(CC(C4)C2)C3)cn1)c1ccco1 | -58 | 2 | 1 | -151 | -3 | -101 | -66 | . | .
Cc1ccc(/C(N)=N/OC(=O)c2ccc(C)cc2Cl)cc1 | 74* | 0 | -7 | -193 | -18 | -310 | -10 | 77* | + | 697 NFkB conf=-288
C(=C\c1nc2ccccc2[nH]1)/c1ccccc1 | -27 | -7 | -7 | -104 | 52 | -442 | . | . | . | 697 NFkB conf=-296
CN(C)c1ccc(C2C=C(c3ccc(Cl)cc3OC(F)F)Nc3ncnn32)cc1 (stereo not given) | 66* | 5 | 1 | 61* | 11 | 2 | 15 | 54* | 49*
O=C(NN=Cc1c(O)ccc2ccccc12)c1ccc2c(c1)OCO2 | 88* | 5 | 1 | 67* | -6 | -16 | 82* | 89* | 50*
